From the supplement of paper PMC10849652
Of roughly 7,900 targets only a part is listed; those with a hit were picked by preference. About 0.6% of all pairs of compound and target were hits. Unmarked numbers belong to inactive results.

compound: Cc1cc(SCc2sc(-c3ccc(C(F)(F)F)cc3)nc2C)ccc1OCC(=O)O; assay: log2 fold change, soluble protein after heating vs DMSO (PISA); higher = thermal stabilisation; K562 cells, 10 uM, 30 min; active = over 0.2 and 3.5 SD of the protein, either way, in both replicates (recomputed)
How it was run: (§1)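 Soluble protein was quantified by TMTpro 16plex LC-MS/MS after channel sums were equalised. It was obtained as the supernatant after 21,000xg for 90 min from pooled aliquots of K562 cells (2×10^6 cells/mL, 10 μM compound, 30 min) heated for 3 min across 48°C-58°C and extracted in PBS with 0.5% NP-40 at 4°C. Thermal stability values are relative to control samples and come from duplicates. They are given as log2 fold changes.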

UniProt P29083, sequence (P29083 whole entry, looked up): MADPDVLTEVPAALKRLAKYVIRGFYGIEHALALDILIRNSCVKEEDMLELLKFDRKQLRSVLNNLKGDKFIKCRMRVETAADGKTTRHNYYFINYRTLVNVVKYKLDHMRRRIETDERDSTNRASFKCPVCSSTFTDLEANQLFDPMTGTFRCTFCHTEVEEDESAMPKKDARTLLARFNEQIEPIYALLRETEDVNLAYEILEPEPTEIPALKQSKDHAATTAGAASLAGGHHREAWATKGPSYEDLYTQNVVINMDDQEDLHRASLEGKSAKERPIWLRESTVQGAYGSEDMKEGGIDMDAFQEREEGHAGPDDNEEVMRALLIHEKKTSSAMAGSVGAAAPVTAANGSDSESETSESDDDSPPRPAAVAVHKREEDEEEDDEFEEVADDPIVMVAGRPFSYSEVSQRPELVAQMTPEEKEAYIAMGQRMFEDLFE
UniProt P08754, sequence (P08754 whole entry, looked up): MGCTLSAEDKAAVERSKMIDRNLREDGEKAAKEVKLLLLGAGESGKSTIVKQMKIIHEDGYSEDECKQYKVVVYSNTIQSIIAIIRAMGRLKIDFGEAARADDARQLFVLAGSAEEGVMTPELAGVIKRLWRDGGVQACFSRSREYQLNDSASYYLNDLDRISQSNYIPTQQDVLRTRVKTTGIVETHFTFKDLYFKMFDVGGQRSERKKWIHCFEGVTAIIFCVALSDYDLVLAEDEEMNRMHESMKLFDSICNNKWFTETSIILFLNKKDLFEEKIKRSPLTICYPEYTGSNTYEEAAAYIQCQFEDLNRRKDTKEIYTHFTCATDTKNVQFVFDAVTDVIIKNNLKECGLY
UniProt Q5SSJ5, sequence (Q5SSJ5 whole entry, looked up): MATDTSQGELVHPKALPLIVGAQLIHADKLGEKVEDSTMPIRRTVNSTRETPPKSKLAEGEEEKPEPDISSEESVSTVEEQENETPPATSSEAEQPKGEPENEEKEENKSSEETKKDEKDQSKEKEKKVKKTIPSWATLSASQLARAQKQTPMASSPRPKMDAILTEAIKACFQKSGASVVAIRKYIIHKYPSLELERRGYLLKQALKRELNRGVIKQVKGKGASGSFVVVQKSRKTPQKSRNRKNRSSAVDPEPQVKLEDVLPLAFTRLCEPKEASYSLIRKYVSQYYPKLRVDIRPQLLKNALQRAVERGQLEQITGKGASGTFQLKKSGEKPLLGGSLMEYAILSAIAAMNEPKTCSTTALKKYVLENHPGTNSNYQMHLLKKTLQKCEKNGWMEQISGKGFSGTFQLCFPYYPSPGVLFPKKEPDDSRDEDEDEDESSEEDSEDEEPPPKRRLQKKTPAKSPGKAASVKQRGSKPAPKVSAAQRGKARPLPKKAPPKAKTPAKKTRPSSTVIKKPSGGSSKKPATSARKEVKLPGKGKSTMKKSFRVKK
UniProt Q8TEQ6, sequence (Q8TEQ6 whole entry, looked up): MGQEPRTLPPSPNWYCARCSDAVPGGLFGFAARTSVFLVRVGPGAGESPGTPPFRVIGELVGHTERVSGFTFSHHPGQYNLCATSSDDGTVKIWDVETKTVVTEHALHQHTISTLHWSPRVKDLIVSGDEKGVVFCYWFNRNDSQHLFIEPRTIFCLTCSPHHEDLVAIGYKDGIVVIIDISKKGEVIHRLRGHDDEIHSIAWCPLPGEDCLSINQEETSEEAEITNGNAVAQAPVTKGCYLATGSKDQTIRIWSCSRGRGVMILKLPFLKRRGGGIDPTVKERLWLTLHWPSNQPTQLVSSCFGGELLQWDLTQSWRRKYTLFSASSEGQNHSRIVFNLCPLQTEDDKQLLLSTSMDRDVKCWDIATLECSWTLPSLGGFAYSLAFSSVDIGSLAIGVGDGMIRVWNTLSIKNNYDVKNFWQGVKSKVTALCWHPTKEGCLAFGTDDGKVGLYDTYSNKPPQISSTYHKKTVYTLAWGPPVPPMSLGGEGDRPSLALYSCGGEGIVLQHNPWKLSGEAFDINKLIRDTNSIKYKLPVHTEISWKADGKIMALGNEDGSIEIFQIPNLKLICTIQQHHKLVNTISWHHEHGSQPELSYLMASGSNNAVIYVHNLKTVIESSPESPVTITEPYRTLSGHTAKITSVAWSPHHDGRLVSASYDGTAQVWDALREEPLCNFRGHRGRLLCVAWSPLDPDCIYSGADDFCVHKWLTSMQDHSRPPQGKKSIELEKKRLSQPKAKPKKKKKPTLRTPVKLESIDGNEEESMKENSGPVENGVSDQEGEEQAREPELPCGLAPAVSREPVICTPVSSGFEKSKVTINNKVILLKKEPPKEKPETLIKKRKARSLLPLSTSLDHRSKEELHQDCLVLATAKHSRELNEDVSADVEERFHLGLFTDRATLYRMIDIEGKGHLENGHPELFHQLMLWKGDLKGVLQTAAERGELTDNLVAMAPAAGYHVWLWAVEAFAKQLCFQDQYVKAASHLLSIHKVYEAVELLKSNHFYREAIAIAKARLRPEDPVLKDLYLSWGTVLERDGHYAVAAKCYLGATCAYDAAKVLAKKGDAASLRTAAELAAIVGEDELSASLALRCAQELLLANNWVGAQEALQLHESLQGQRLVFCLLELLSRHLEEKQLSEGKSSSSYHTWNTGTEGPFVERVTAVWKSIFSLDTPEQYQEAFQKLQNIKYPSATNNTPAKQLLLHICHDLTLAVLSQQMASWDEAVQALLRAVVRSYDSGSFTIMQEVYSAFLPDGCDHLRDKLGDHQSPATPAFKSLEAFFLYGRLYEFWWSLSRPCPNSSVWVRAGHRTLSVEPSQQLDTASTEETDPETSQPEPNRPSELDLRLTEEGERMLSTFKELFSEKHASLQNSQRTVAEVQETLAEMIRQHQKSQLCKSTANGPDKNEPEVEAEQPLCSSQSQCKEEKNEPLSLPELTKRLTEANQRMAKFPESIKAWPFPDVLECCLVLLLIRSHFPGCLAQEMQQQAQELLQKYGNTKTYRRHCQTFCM
UniProt Q00688, sequence (Q00688 whole entry, looked up): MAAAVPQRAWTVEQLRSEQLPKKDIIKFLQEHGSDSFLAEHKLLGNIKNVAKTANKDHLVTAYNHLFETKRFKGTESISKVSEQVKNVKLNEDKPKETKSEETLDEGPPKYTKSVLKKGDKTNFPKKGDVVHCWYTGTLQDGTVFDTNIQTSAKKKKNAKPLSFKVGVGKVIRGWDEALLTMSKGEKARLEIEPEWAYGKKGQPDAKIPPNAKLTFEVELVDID
UniProt Q53R41, sequence (Q53R41 whole entry, looked up): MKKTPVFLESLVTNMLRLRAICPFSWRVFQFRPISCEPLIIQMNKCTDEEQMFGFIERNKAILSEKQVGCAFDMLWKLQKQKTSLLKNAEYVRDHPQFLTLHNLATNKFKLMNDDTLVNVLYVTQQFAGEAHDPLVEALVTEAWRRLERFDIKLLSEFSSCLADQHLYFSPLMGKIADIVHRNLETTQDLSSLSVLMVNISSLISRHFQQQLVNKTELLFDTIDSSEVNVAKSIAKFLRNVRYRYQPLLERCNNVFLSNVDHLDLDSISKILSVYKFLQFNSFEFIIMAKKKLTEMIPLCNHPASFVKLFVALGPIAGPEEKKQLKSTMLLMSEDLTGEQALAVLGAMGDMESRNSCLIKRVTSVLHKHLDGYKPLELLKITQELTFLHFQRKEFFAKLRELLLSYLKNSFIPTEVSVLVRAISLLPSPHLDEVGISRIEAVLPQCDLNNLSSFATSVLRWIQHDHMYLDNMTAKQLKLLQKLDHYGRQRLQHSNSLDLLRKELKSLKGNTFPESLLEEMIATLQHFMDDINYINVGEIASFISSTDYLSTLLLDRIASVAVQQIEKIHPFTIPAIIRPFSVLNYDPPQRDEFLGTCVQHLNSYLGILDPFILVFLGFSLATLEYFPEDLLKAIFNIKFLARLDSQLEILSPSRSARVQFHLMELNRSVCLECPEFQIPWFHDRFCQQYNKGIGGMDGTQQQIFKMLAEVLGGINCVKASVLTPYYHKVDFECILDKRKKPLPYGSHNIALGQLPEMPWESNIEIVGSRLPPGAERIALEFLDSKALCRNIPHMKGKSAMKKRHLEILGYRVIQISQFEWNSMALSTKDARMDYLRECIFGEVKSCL
UniProt Q9Y3D6, sequence (Q9Y3D6 whole entry, looked up): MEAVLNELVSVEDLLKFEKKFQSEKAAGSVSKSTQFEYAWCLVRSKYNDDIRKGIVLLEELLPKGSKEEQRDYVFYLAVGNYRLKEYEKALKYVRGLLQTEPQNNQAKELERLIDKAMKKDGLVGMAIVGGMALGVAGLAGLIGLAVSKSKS
UniProt Q9UQC2, sequence (Q9UQC2 whole entry, looked up): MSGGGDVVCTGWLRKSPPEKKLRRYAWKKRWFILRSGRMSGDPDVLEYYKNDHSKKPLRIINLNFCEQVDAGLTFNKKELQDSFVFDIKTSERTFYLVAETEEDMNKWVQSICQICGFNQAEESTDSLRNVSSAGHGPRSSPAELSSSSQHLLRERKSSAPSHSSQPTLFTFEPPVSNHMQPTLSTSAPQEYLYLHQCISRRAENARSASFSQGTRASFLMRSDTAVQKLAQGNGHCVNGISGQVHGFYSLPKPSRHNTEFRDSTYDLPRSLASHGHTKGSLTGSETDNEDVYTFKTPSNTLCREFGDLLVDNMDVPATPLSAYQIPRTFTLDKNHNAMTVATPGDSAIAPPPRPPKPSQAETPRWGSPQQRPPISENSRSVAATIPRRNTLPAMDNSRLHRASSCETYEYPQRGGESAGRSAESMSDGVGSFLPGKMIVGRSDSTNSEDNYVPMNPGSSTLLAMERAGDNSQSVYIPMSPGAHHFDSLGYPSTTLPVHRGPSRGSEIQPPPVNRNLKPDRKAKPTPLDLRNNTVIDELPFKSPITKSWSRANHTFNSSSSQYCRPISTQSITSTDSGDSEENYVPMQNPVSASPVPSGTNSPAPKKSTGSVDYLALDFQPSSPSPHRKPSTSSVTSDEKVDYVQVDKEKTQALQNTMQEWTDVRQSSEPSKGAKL
UniProt Q9BUP3, sequence (Q9BUP3 whole entry, looked up): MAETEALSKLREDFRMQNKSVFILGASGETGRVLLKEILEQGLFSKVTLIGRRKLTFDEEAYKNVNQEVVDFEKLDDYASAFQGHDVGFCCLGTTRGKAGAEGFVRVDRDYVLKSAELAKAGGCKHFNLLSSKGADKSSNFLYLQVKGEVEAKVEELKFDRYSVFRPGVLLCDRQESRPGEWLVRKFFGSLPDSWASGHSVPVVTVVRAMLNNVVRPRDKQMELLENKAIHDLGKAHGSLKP

Row | Target | log2 fold change
1 | GTF3C4 (UniProt Q9UKN8) | -0.063
2 | HEATR5B (UniProt Q9P2D3) | 0.036
3 | IDI1 isoform 2 (UniProt Q13907) | -0.028
4 | HP1BP3 (UniProt Q5SSJ5) | 0.121
5 | GSK3A (UniProt P49840) | 0.015
6 | GNAI3 (UniProt P08754) | -0.014
7 | GUSB (UniProt P08236) | -0.039
8 | GEMIN5 (UniProt Q8TEQ6) | 0.055
9 | FASTKD1 (UniProt Q53R41) | 0.12
10 | GNAS (UniProt Q5JWF2) | 0.003
11 | GOLGB1 isoform 2 (UniProt Q14789) | -0.025
12 | HEXB (UniProt P07686) | -0.031
13 | H2AFX (UniProt P16104) | -0.078
14 | GCDH (UniProt Q92947) | -0.021
15 | FIS1 (UniProt Q9Y3D6) | 0.071
16 | FKBP3 (UniProt Q00688) | -0.006
17 | FBXO7 (UniProt Q9Y3I1) | 0.083
18 | HIP1R (UniProt O75146) | 0.029

Row | Target | log2 fold change
19 | IDH3A (UniProt P50213) | 0.022
20 | HMGB3 (UniProt O15347) | -0.001
21 | FBL (UniProt P22087) | -0.01
22 | GAB2 (UniProt Q9UQC2) | 0.181
23 | FDPS (UniProt P14324) | 0.222
24 | HTATIP2 isoform 3 (UniProt Q9BUP3) | 0.027
25 | FBXO3 (UniProt Q9UK99) | -0.025
26 | HMOX2 (UniProt P30519) | 0.041
27 | GLS isoform 3 (UniProt O94925) | 0.064
28 | H1FX (UniProt Q92522) | 0.021
29 | GBF1 (UniProt Q92538) | 0.041
30 | GTF2E1 (UniProt P29083) | 0.059
31 | GLCCI1 (UniProt Q86VQ1) | 0.044
32 | FNTA (UniProt P49354) | -0.014
33 | HIP1 (UniProt O00291) | 0.027
34 | HIST2H3A (UniProt Q71DI3) | -0.031
35 | GCC2 (UniProt Q8IWJ2) | 0.048

compound: Cc1ccc(-n2nc(C(C)(C)C)cc2NC(=O)Nc2ccc(OCCN3CCOCC3)c3ccccc23)cc1 [doramapimod]; assay: as above
How it was run: as §1

Row | Target | log2 fold change
36 | GTF3C4 (UniProt Q9UKN8) | -0.019
37 | HEATR5B (UniProt Q9P2D3) | -0.015
38 | IDI1 isoform 2 (UniProt Q13907) | -0.063
39 | HP1BP3 (UniProt Q5SSJ5) | 0.035
40 | GSK3A (UniProt P49840) | -0.039
41 | GNAI3 (UniProt P08754) | 0.036
42 | GUSB (UniProt P08236) | 0.042
43 | GEMIN5 (UniProt Q8TEQ6) | -0.001
44 | FASTKD1 (UniProt Q53R41) | 0.037
45 | GNAS (UniProt Q5JWF2) | 0.007
46 | GOLGB1 isoform 2 (UniProt Q14789) | 0.056
47 | HEXB (UniProt P07686) | -0.007
48 | H2AFX (UniProt P16104) | 0.348
49 | GCDH (UniProt Q92947) | -0.012
50 | FIS1 (UniProt Q9Y3D6) | 0.02
51 | FKBP3 (UniProt Q00688) | 0
52 | FBXO7 (UniProt Q9Y3I1) | -0.029
53 | HIP1R (UniProt O75146) | 0.007

Row | Target | log2 fold change
54 | IDH3A (UniProt P50213) | -0.024
55 | HMGB3 (UniProt O15347) | 0.002
56 | FBL (UniProt P22087) | 0.279
57 | GAB2 (UniProt Q9UQC2) | 0.118
58 | FDPS (UniProt P14324) | 0.004
59 | HTATIP2 isoform 3 (UniProt Q9BUP3) | 0.003
60 | FBXO3 (UniProt Q9UK99) | -0.003
61 | HMOX2 (UniProt P30519) | 0.062
62 | GLS isoform 3 (UniProt O94925) | 0.023
63 | H1FX (UniProt Q92522) | 0.188
64 | GBF1 (UniProt Q92538) | 0.059
65 | GTF2E1 (UniProt P29083) | -0.03
66 | GLCCI1 (UniProt Q86VQ1) | -0.032
67 | FNTA (UniProt P49354) | -0.043
68 | HIP1 (UniProt O00291) | 0
69 | HIST2H3A (UniProt Q71DI3) | 0.098
70 | GCC2 (UniProt Q8IWJ2) | 0.136
